Screening results (PubChem)
FUS yeast rescue: FUS proteinopathy suppression in yeast; S. cerevisiae FUS-expressing, growth rescue, OD600, 24 h; Potency, µM (top dose mostly 76.6 µM), usual class: activators; 390,000 tested, 0.24% active;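 also: plate controls were DMSO vehicle for no effect and reference control for full effect; nearly all actives have a fitted effect of over 55% in size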
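Compound concentration series was pinned onto galactose-induced FUS-expressing yeast seeded at OD 0.005. Plates sat 24hr at 30C; absorbance at 600 nm gave growth. DMSO served as background control.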
ClpP mod: qHTS Assay for Activators of ClpP; Potency, µM (highest dose often 57.5 µM), inactives show at the highest dose activity change, negative = active; AID 651965, 2013; ATP-dependent Clp protease proteolytic subunit (Bacillus subtilis (strain 168)), P80244; purified B. subtilis ClpP, FRET peptide cleavage, 20 min; 340,000 tested, 1.9% active; active = well fitted falling curve with a large enough effect; inconclusive = small, poorly fitted or top-dose-only effect; inactive = no such curve, though single readings can be large or run the other way; also: the source files actives as falling curves though it sought activators and does not explain the sign; nearly all actives have a fitted effect of over 65% in size
Target sequence (P80244 whole entry, looked up): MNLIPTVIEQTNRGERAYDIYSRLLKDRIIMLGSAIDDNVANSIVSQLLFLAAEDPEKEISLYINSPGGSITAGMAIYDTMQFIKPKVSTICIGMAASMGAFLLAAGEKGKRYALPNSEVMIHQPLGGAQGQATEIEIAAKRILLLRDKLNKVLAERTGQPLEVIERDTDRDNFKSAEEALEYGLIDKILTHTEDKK
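Buffer: 100 mM Tris/HCl pH8, 100 mM KCl, 0.05% low protease BSA, 2.5% glycerol, 0.01% Tween-20. ClpP 10 microg/mL final; 20 min RT; delta FRET normalized to ADEP and DMSO controls.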
TDP43 rescue: inhibitors of TDP-43 toxicity in yeast; TDP-43 expressing yeast growth rescue, BacTiter-Glo, 24 h; AID 652104; 410,000 tested, 1.8% active; Potency, µM (top dose mostly 46.1 µM), without a hit: top-dose growth rescue (activation), actives largely listed as activators; also: % of control where 0% means no effect; nearly all actives have a fitted effect of over 50% in size
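Galactose-induced TDP-43 yeast, OD600=0.02, compound pinned; 24 hr, 30 deg C; BacTiter-Glo luminescence for growth. Inhibitors of TDP-43 toxicity read as activators.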
MmCpn inh: M. maripaludis TRiC chaperonin inhibition | 330,000 tested, 0.031% active | purified Mm-Cpn ATPase, ADP Transcreener TR-FRET | AID 504842 | Potency, µM (doses to about 76.9 µM), for inactives: at the highest dose activity, negative = inhibition, most hits filed as inhibitors; also: % is scaled to controls: 0 for no effect and ±100 for the full control effect; nearly all actives have a fitted effect of over 80% in size
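Inhibition of chaperonin ATP hydrolysis is measured as reduced ADP production, detected by competitive TR-FRET in which signal falls with ADP. Final enzyme 25 nM and ATP 10 uM, reacted 30 min at 37°C.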
Abeta yeast res: restores growth of yeast expressing A-beta42 peptide. Potency, µM (series often up to 46.1 µM), usual class: activators. AID 1347071. yeast expressing A-beta42, growth rescue, OD600, 48 h; response scale: 0% DMSO, 100% iron-clioquinol control. 410,000 tested, 0.063% active; also: nearly all actives have a fitted effect of over 55% in size
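Yeast growth medium received pinned compounds, then yeast cells expressing toxic A-beta were added; plates incubated at 30 C for 48 hr. Growth read as absorbance at 600 nm, normalized to DMSO and equimolar FeCl3 plus clioquinol controls.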
aSyn yeast inh: rescues yeast growth from alpha-synuclein toxicity; Yeast expressing alpha-synuclein, growth rescue, BacTiter-Glo, 24 h; Potency, µM (titrated, usually from 46.1 µM), inactives show at the highest dose growth rescue (activation), usual class: activators; 370,000 tested, 0.14% active; AID 652106; also: % of control where 0% means no effect; nearly all actives have a fitted effect of over 65% in size
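Readout is rescue of growth in alpha-synuclein-expressing yeast, so inhibitors of toxicity appear as activators. Growth after 24 hr at 30 deg C in galactose medium is quantified by luminescence.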
Active calls of the source: *; [ ] = another dose, or the depositor's remark. Sampled rows, rich in hits. Any-hit rate of the full collection: about 3.6%. Unless noted, calls follow the shape of the dose curve; as a rule, active = well fitted curve in the direction sought with a large enough effect; inconclusive = small, poorly fitted or top-dose-only effect, or another doubt; inactive = no such curve, though single readings can be large; an effect the other way counts as inactive or inconclusive. Potency is read from the fitted curve at half-maximal effect.

Nc1nnc(-c2cn(-c3ccccc3)nc2-c2ccccc2)o1 was read as FUS yeast rescue inactive, ClpP mod 25.1µM*, TDP43 rescue -19.4%, MmCpn inh -1.0%, Abeta yeast res inactive and aSyn yeast inh 2.7%.
For CCCCOn1c(C)c(C(=O)OCC)c2c3nonc3ccc21 the results were FUS yeast rescue inconclusive, ClpP mod 17.8µM*, TDP43 rescue 2.4%, Abeta yeast res inactive and aSyn yeast inh 0.7%.
Screening c1ccc(-c2ccnc3nc(N4CCN(c5ccccc5)CC4)nn23)cc1 returned FUS yeast rescue inactive, ClpP mod -1.7%, TDP43 rescue 12.6µM*, MmCpn inh -2.2%, Abeta yeast res inactive and aSyn yeast inh 8.2%.
`CCOc1ccccc1CNC(=O)c1ccc(Sc2ccc(Cl)cc2)c(NC(C)=O)c1` gave ClpP mod -4.9%, TDP43 rescue 12.6µM*, MmCpn inh inconclusive, Abeta yeast res inactive and aSyn yeast inh 4.1%.
COC(=O)c1ccccc1NC(=O)c1cc2ccccn2n1 was read as FUS yeast rescue inactive, ClpP mod 4.4%, TDP43 rescue 18.9% and Abeta yeast res inactive.
`CCn1c(=O)[nH]n(C/C(C)=C\c2c[n+](Cc3ccc4c(c3)OCO4)c(N)[nH]2)c1=O` gave FUS yeast rescue inactive.
Screening COc1cc2nc(N3CCN(C)CC3)nc(NC(C)C)c2cc1OC returned ClpP mod 4.1% and aSyn yeast inh inconclusive.
Screening CN(C)C(=O)Cn1c(SCC(=O)Nc2ccc3c(c2)OCO3)nc2ccccc21 returned FUS yeast rescue inactive, ClpP mod 15.8µM*, TDP43 rescue 5.5%, MmCpn inh -1.0%, Abeta yeast res inactive and aSyn yeast inh -1.2%.
Screening CC1CCCN(S(=O)(=O)c2ccc(N3CCCCS3(=O)=O)cc2)C1 (centres undefined) returned FUS yeast rescue inactive, ClpP mod -0.2%, TDP43 rescue -7.7%[9.22 µM] and Abeta yeast res inactive.
For CC(C)c1ccc(OCC(=O)NNC(=S)NC(=O)c2ccco2)c(Br)c1 the results were FUS yeast rescue inactive, ClpP mod 1.4%, TDP43 rescue 10µM*, MmCpn inh -7.6%, Abeta yeast res inactive and aSyn yeast inh 15.3%.
For CCC(=O)Nc1cccc(C(=O)OCc2cccc([N+](=O)[O-])c2)c1 the results were FUS yeast rescue inactive, ClpP mod -2.2%, TDP43 rescue 11.2µM*, MmCpn inh 1.4%, Abeta yeast res inactive and aSyn yeast inh -8.8%.
For Cc1oc2c(c1C(=O)NCc1cccnc1)C(=O)c1ccccc1C2=O the results were FUS yeast rescue inactive, ClpP mod 0.4%, TDP43 rescue 35.5µM*, MmCpn inh 3.3%, Abeta yeast res inactive and aSyn yeast inh 11.0%.
COc1ccc2oc(C(=O)OCC(=O)N(C)CC(=O)Nc3ccc(C)cc3)c(C)c2c1 was read as FUS yeast rescue inconclusive, TDP43 rescue 5.9%, MmCpn inh -2.3%, Abeta yeast res inactive and aSyn yeast inh -0.6%.
